Molecular target: Hexose transporter 1 (Plasmodium falciparum) (UniProt O97467)
Assay: ST_JUDE_LEISH: Cytotoxicity at 2uM final concentration against transgenic Leishmania Mexicana promastigotes LmPfHT that are glucose transport deficient and complemented with the Plasmodium falciparum hexose transporter. Activity is measured by DNA content using SYBR green in vitro
Assay type: functional

SMILES | inhibition
Cc1[nH]c(C)c(-c2ccc(-c3ccccc3F)nc2)c(=O)c1Cl | -2.36%
c1ccc(Oc2ccc(Nc3ccnc4cc(-c5csc(CNCCN6CCOCC6)n5)ccc34)cc2)cc1 | 1.23%
CCCc1cc(Cc2cnc(N)nc2N)cc(CCC)c1OCCCCC(=O)OCC | 2.3%
O=S(=O)(c1ccccc1)n1ccc2cc(Nc3ncnc4cc(C#C[C@H]5CCCN5)sc34)ccc21 | 2.14%
COc1ccccc1COc1c(C)nc(N)nc1N | -0.61%
Nc1ncnc2nc(-c3ccc(F)cc3)cc(-c3ccc(NC(=O)c4ccccc4)cc3)c12 | 2.67%
Cc1nc2ccc3nc(NC(=O)c4ccno4)sc3c2s1 | 1.13%
O=C(Nc1ccc(Cl)cc1)Nc1cccc(-c2cccc(-c3nc4cc(C(F)(F)F)ccc4[nH]3)c2)c1 | -0.83%
Cc1ccc(-c2nn3c(O)c4c(nc3c2C)CCCC4)cc1 | 1.68%
CCCCc1ccc(-c2nc(NC(=O)Nc3[nH]c(-c4ccccc4)nc3C(=O)OCC)c(C(=O)OCC)[nH]2)cc1 | 0.82%
CCOc1ccc(NC(=O)c2ccc(CN3CCCN(Cc4cccc(O)c4)CC3)cc2)cc1 | 3.89%
Clc1ccc(CNCC2CCN(CC3CCCCC3)CC2)cc1Cl | 0.7%
COc1ccccc1-c1cccc(-c2cccc(NC(=O)c3ccc([N+](=O)[O-])o3)c2)n1 | 16.8%
COc1cc2nc(N3CCC(CNC(=O)/C=C/c4ccccc4F)CC3)nc(N)c2cc1OC | 7.84%
CON=Cc1ccn(-c2ccc(O)c3c2C[C@H]2C[C@H]4[C@H](N(C)C)C(O)=C(C(N)=O)C(=O)[C@@]4(O)C(O)=C2C3=O)c1 | 4.25%
Nc1cccc(CNCc2ccc(-c3ccc(-c4nc5ccccc5[nH]4)s3)cc2)c1 | -0.53%
COc1cc(F)c2ncc(Cl)c(CCN3CCC(NCc4cc5c(cn4)OCCO5)CC3)c2c1 | 41.5%
O=C(NC1CCC(N2CCC(O)(c3ccc(F)cc3)CC2)CC1)c1cc2ccccc2[nH]1 (stereo not given) | 2.62%
Cc1ccc(C)c(NC(=O)CC2C(=O)N(c3ccccc3)C(=S)N2Cc2ccco2)c1 (stereo not given) | 5.73%
CN(C)C=Nc1ccc(OCCCCCCOc2ccc(N=CN(C)C)cc2)cc1 | 3.26%

SMILES | inhibition
O=C(Nc1ccccc1)N(Cc1cccc(-c2ccc(CNCCc3ccccc3)cc2)c1)C1CCN(Cc2ccccc2)CC1 | -0.56%
CCOC(=O)c1sc(C(C)Nc2ccccc2)nc1-c1ccccc1 (stereo not given) | -0.3%
CCOC(=O)c1cc(Cl)ccc1OCCCON1C(=N)N=C(N)NC1(C)C | 3.52%
CCCCCCn1c(Sc2ccc(C#N)c([N+](=O)[O-])c2)nnc1-c1cccc(Cl)c1 | 9.17%
CN1CCN(c2ccc(Nc3c4ccccc4nc4ccccc34)cc2)CC1 | 6.39%
O=C(CSc1nnc(O)n1Cc1ccccc1)Nc1ccccc1-c1ccccc1 | 6.12%
O=C(C1CC1)N1c2ccccc2CCc2ccccc21 | -0.1%
Cc1ccc(CNC(=O)[C@H](CC(C)C)Nc2cc(C)nc(NCC3CCCCC3)n2)cc1 | 9.15%
COc1ccc(OCC(O)CN(Cc2ccccc2OC)C(=O)Nc2ccc(Br)cc2)cc1 (stereo not given) | 4.6%
Cc1cccc(Nc2nc(C)cc(N3CCCN(CC4CCCCC4)CC3)n2)c1 | 1.98%
Cc1nc(-c2nc(N3CCOCC3)ncc2-c2ccsc2)sc1C | -0.4%
O=C(Nc1ccncc1)c1cc(C(=O)Nc2ccncc2)cc([N+](=O)[O-])c1 | -3.19%
COc1ccc(-c2nc(NC(=O)CSc3ccc([N+](=O)[O-])cc3)sc2C)cc1 | -0.37%
CC(C)(C)c1ccc(C(=O)N2CCC3(CC2)C(=O)N(CC(=O)NCC2CCCO2)CN3c2ccccc2)cc1 (stereo not given) | 4.61%
CN(C)CCCN1CCN(C(=O)c2cc3cc(-c4ccccc4)ccc3n2S(=O)(=O)c2ccccc2)CC1 | 24.3%
N#Cc1cccc(NC(=O)Nc2cccc(-c3cccc(-c4nc5cc(C(F)(F)F)ccc5[nH]4)c3)c2)c1 | 1.85%
O=[N+]([O-])c1cccc(Nc2nccc(-c3cnn4ncccc34)n2)c1 | 85.4%
Cc1cc(CNC(=O)[C@H](CC2CCCCC2)Nc2ccc(C#N)c3ccccc23)c(C(F)(F)F)o1 | 1.57%
Cc1cc(NC(=O)NCCN2CCC(NS(=O)(=O)c3ccccc3Cl)C2)c2ccccc2n1 (stereo not given) | 1.02%
O=C(Nc1ccccc1)N(Cc1cccc(-c2cccc(CNCCc3ccccc3)c2)c1)C1CCN(Cc2ccccc2)CC1 | 2.49%

Molecular target: Glucose transporter (Leishmania mexicana) (UniProt O61059)
Assay: ST_JUDE_LEISH: Cytotoxicity at 2uM final concentration against transgenic Leishmania Mexicana promastigotes LmGT2 that are glucose transport deficient and complemented with the L. Mexicana glucose transporter 2. Activity is measured by DNA content using SYBR green in vitro
Assay type: functional

SMILES | inhibition
Cc1[nH]c(C)c(-c2ccc(-c3ccccc3F)nc2)c(=O)c1Cl | 1.16%
c1ccc(Oc2ccc(Nc3ccnc4cc(-c5csc(CNCCN6CCOCC6)n5)ccc34)cc2)cc1 | -0.68%
CCCc1cc(Cc2cnc(N)nc2N)cc(CCC)c1OCCCCC(=O)OCC | 1.54%
O=S(=O)(c1ccccc1)n1ccc2cc(Nc3ncnc4cc(C#C[C@H]5CCCN5)sc34)ccc21 | -0.2%
COc1ccccc1COc1c(C)nc(N)nc1N | -1.06%
Nc1ncnc2nc(-c3ccc(F)cc3)cc(-c3ccc(NC(=O)c4ccccc4)cc3)c12 | 2.02%
Cc1nc2ccc3nc(NC(=O)c4ccno4)sc3c2s1 | -1.31%
O=C(Nc1ccc(Cl)cc1)Nc1cccc(-c2cccc(-c3nc4cc(C(F)(F)F)ccc4[nH]3)c2)c1 | -2.27%
Cc1ccc(-c2nn3c(O)c4c(nc3c2C)CCCC4)cc1 | 1.28%
CCCCc1ccc(-c2nc(NC(=O)Nc3[nH]c(-c4ccccc4)nc3C(=O)OCC)c(C(=O)OCC)[nH]2)cc1 | -0.95%
CCOc1ccc(NC(=O)c2ccc(CN3CCCN(Cc4cccc(O)c4)CC3)cc2)cc1 | 4.11%
Clc1ccc(CNCC2CCN(CC3CCCCC3)CC2)cc1Cl | 0.64%
COc1ccccc1-c1cccc(-c2cccc(NC(=O)c3ccc([N+](=O)[O-])o3)c2)n1 | 9.06%
COc1cc2nc(N3CCC(CNC(=O)/C=C/c4ccccc4F)CC3)nc(N)c2cc1OC | 4.27%
CON=Cc1ccn(-c2ccc(O)c3c2C[C@H]2C[C@H]4[C@H](N(C)C)C(O)=C(C(N)=O)C(=O)[C@@]4(O)C(O)=C2C3=O)c1 | 4.92%
Nc1cccc(CNCc2ccc(-c3ccc(-c4nc5ccccc5[nH]4)s3)cc2)c1 | 2.48%
COc1cc(F)c2ncc(Cl)c(CCN3CCC(NCc4cc5c(cn4)OCCO5)CC3)c2c1 | 55.4%
O=C(NC1CCC(N2CCC(O)(c3ccc(F)cc3)CC2)CC1)c1cc2ccccc2[nH]1 (stereo not given) | -0.31%
Cc1ccc(C)c(NC(=O)CC2C(=O)N(c3ccccc3)C(=S)N2Cc2ccco2)c1 (stereo not given) | 5.93%
CN(C)C=Nc1ccc(OCCCCCCOc2ccc(N=CN(C)C)cc2)cc1 | 2.37%

SMILES | inhibition
O=C(Nc1ccccc1)N(Cc1cccc(-c2ccc(CNCCc3ccccc3)cc2)c1)C1CCN(Cc2ccccc2)CC1 | 0.13%
CCOC(=O)c1sc(C(C)Nc2ccccc2)nc1-c1ccccc1 (stereo not given) | -1.6%
CCOC(=O)c1cc(Cl)ccc1OCCCON1C(=N)N=C(N)NC1(C)C | 3.08%
CCCCCCn1c(Sc2ccc(C#N)c([N+](=O)[O-])c2)nnc1-c1cccc(Cl)c1 | 0.88%
CN1CCN(c2ccc(Nc3c4ccccc4nc4ccccc34)cc2)CC1 | 5.74%
O=C(CSc1nnc(O)n1Cc1ccccc1)Nc1ccccc1-c1ccccc1 | 5.02%
O=C(C1CC1)N1c2ccccc2CCc2ccccc21 | -0.64%
Cc1ccc(CNC(=O)[C@H](CC(C)C)Nc2cc(C)nc(NCC3CCCCC3)n2)cc1 | 9.26%
COc1ccc(OCC(O)CN(Cc2ccccc2OC)C(=O)Nc2ccc(Br)cc2)cc1 (stereo not given) | 1.1%
Cc1cccc(Nc2nc(C)cc(N3CCCN(CC4CCCCC4)CC3)n2)c1 | -0.15%
Cc1nc(-c2nc(N3CCOCC3)ncc2-c2ccsc2)sc1C | 1.4%
O=C(Nc1ccncc1)c1cc(C(=O)Nc2ccncc2)cc([N+](=O)[O-])c1 | -0.41%
COc1ccc(-c2nc(NC(=O)CSc3ccc([N+](=O)[O-])cc3)sc2C)cc1 | -1.33%
CC(C)(C)c1ccc(C(=O)N2CCC3(CC2)C(=O)N(CC(=O)NCC2CCCO2)CN3c2ccccc2)cc1 (stereo not given) | 0.02%
CN(C)CCCN1CCN(C(=O)c2cc3cc(-c4ccccc4)ccc3n2S(=O)(=O)c2ccccc2)CC1 | 2.85%
N#Cc1cccc(NC(=O)Nc2cccc(-c3cccc(-c4nc5cc(C(F)(F)F)ccc5[nH]4)c3)c2)c1 | 3.18%
O=[N+]([O-])c1cccc(Nc2nccc(-c3cnn4ncccc34)n2)c1 | 79.9%
Cc1cc(CNC(=O)[C@H](CC2CCCCC2)Nc2ccc(C#N)c3ccccc23)c(C(F)(F)F)o1 | -1.16%
Cc1cc(NC(=O)NCCN2CCC(NS(=O)(=O)c3ccccc3Cl)C2)c2ccccc2n1 (stereo not given) | 8.99%
O=C(Nc1ccccc1)N(Cc1cccc(-c2cccc(CNCCc3ccccc3)c2)c1)C1CCN(Cc2ccccc2)CC1 | 4.94%

Source: ChEMBL document CHEMBL3433997, “St. Jude Leishmania screening dataset” (2016)
